Screening data (PubChem)
An excerpt weighted towards active compounds, which were near 4.6% of everything screened.
USP8 inh = blocks human USP8 ubiquitin-rhodamine cleavage; P40818; purified USP8, Ub-rhodamine cleavage fluorescence, 30 min; inhibition, % at 20 µM; 4.2% of 47,000 active; AID 1645853
Target sequence (P40818 whole entry, looked up): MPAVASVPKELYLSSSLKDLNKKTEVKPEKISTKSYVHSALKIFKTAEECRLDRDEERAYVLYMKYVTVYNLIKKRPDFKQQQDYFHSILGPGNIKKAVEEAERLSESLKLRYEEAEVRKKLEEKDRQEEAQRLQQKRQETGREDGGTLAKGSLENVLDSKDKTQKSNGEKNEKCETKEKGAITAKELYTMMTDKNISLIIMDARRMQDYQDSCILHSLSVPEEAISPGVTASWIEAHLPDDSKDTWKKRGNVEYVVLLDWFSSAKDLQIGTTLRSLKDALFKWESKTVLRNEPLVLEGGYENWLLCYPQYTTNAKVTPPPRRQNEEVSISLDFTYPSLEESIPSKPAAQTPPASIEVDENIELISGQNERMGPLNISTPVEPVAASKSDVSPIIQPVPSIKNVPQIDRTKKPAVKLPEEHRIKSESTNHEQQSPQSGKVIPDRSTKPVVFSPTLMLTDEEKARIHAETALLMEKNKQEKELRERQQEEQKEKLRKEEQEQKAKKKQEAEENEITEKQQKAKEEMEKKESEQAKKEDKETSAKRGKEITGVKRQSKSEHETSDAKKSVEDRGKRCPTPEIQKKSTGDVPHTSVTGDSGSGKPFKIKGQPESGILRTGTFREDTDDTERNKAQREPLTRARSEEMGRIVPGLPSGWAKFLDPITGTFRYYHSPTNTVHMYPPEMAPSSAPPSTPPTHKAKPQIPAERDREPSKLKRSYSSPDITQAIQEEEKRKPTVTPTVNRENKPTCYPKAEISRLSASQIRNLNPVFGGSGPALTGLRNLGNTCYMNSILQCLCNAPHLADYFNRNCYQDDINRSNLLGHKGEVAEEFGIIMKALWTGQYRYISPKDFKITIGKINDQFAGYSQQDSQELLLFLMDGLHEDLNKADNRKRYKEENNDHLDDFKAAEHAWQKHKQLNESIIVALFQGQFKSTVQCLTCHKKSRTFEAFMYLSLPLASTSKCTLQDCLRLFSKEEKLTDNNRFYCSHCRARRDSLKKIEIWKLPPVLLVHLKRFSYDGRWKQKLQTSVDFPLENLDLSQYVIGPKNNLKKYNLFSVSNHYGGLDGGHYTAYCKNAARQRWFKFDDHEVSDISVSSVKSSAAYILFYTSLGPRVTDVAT
UCHL1 inh = inhibitors of human UCHL1 deubiquitinase. purified UCHL1, Ub-rhodamine cleavage fluorescence. inhibition, % at 20 µM. 0.2% of 47,000 active
USP7 inh = inhibitors of human USP7 deubiquitinase; Q93009; purified USP7, Ub-rhodamine cleavage fluorescence; inhibition, % at 20 µM; 0.3% of 47,000 active; AID 1645854
USP10 block = blocks human USP10 ubiquitin-rhodamine cleavage | Q14694 | purified USP10, Ub-rhodamine fluorescence, 60 min | inhibition, % at 20 µM | 1.1% of 47,000 active | AID 1645856
Starred values were filed as active, the others as inactive; . = not tested or not shown. No stated cut-off is given here; in the data, active means inhibition above about 30%; inactive means the rest.

SMILES	USP8 inh	UCHL1 inh	USP7 inh	USP10 block
Cc1ccc(-c2cc(C(=O)Nc3ccc4c(c3)OCCO4)c3ccccc3n2)o1	28	8	-16	0
Cc1cc(C)n(-c2ccnc(NCCN3CCCCC3)n2)n1	9	1	5	1
CCOC(=O)c1cc2c(ccn2C)n1Cc1ccc(C#N)cc1	71*	-6	-17	-6
COc1cccc(NC(=O)C(C)OC(=O)c2ccc(NS(=O)(=O)c3ccc(F)c(F)c3)cc2)c1 (stereo not given)	-6	1	6	12
Cc1cc2n(n1)CC(C)(C(=O)NCc1ccccc1)N(c1ccc3c(c1)OCCO3)C2=O (stereo not given)	0	-3	-6	-2
Cc1ccc2c(c1)C(=O)c1c(O)cccc1C2=O	-17	-4	-1	-3
Cc1ccc(-n2ccnc2N2CCN(CC(=O)Nc3ccccc3F)CC2)cc1	6	1	-2	0
CC1Cc2ccccc2N1C(=O)COC(=O)c1ccc2ccccc2n1 (stereo not given)	-4	0	-5	0
Clc1ccc2ncc(-c3nnnn3-c3ccc4ccccc4c3)c(-c3ccccc3)c2c1	9	5	-20	4
COc1ccccc1CNC(=O)Nc1cccc2ccccc12	71*	0	1	5
CC1(C)Cc2c(sc3nc(-c4ccccc4)nc(SCC(=O)c4ccccc4)c23)CO1	-6	-1	2	-6
Cc1ccc(S(=O)(=O)N2CCC3(CC2)OC(=O)Nc2ccccc23)cc1	35*	2	11	19
CC(=O)N1c2ccc(S(=O)(=O)NCC3CCC(C(=O)NCc4ccccn4)CC3)cc2CC1C (stereo not given)	-10	1	7	0
COc1ccccc1OC(C)C(=O)Nc1ccc2nsnc2c1 (stereo not given)	73*	6	-4	4
O=C1C/C(=C\c2cccc(Cl)c2)Cc2ccccc21	34*	11	10	15
C[C@@H]1Cc2cc(O)cc(O)c2C(=O)O[C@H](C)CC(=O)OC[C@@H](O)CC(=O)O[C@H](C)Cc2cc(O)cc(O)c2C(=O)O[C@H](C)CC(=O)O1	4	6	3	8
O=C(Nc1ccccc1F)c1nc(-c2cn(-c3ccc(F)cc3)nn2)no1	90*	11	-13	25
O=C(Nc1ccc(Cl)cc1F)c1cc(-c2ccncc2)n[nH]1	-2	0	3	6
Cc1ccc(S(=O)(=O)c2nnn3c2nc(NCc2ccc(F)cc2)c2ccccc23)cc1C	51*	0	5	-4
Cc1ccc(OCC(=O)Nc2ccc(O)cc2)c(-n2cnnc2)c1	-1	-1	-5	-2
CCn1c(-c2nnc(SCC(=O)NCCc3nc4ccccc4[nH]3)o2)cc2ccccc21	4	13	46*	1
COc1ccc(NC(=O)CCCSc2nc3ccccc3[nH]2)c(OC)c1	9	-3	0	1
O=C(CSc1nc(-c2ccccc2)c2ccccc2n1)NCc1ccc2c(c1)OCO2	55*	-3	2	17
O=C(Cn1c(=O)n(Cc2ccc(F)cc2)c(=O)c2ncccc21)Nc1ccccc1	14	4	-13	0
C[C@]12C(=O)N(CCN3CCOCC3)CC(=O)N1CC(c1ccc(Br)cc1)c1c2[nH]c2ccccc12 (stereo not given in full)	-12	5	-113	-3
SMILES	USP8 inh	UCHL1 inh	USP7 inh	USP10 block
CCOc1ccccc1N(C)C(=O)Cc1nc(-c2ccc(OC)cc2)no1	4	6	.	4
O=C(Oc1ccccc1Br)c1ccc(Cl)c(S(=O)(=O)N2CCCCC2)c1	31*	3	5	9
CC(C)(C)C(=O)[C@@H]1[C@@H](C(=O)c2ccc3c(c2)OCO3)[C@@]2(C(=O)Nc3ccccc32)[C@H]2c3ccccc3C=CN12	93*	21	-15	16
COc1cccc(N2CCN(C(=O)CCc3c(C)c4c(C)nn(-c5ccccc5)c4n(C)c3=O)CC2)c1	0	6	10	3
CCn1c(=O)c(C(=O)N2CCN(c3ccccc3F)CC2)nc2cccnc21	-11	-6	-5	-1
O=C1C=C(O)c2c(O)cccc2C1=O	79*	23	-114	14
O=C(COc1ccc(N2CC(C(=O)NCc3ccccc3)CC2=O)cc1)Nc1ccc(F)cc1 (stereo not given)	64*	8	26	22
COC(=O)c1ccc2c(=O)n(CCCCCC(=O)NCCc3ccc(S(N)(=O)=O)cc3)c(=O)[nH]c2c1	82*	6	20	37*
O=C(COc1ccc(Cl)cc1)Nc1ccc(S(=O)(=O)Nc2ccccc2)cc1	9	3	4	26
Cc1ccccc1NC(=O)Cn1ccc2ccn(Cc3ccccc3)c2c1=O	49*	-4	8	19
